Active and inactive are the calls of the source. Unless noted, no rule for the calls is given here.
Tests used:
[1] = resazurin metabolic signal in HepG2 cells – cell-based, resazurin fluorescence, 24 h, PK04 Diversity Set, profiling panel (AID 1172); conditions: HepG2 viability, higher = more signal
[2] = budding yeast growth changes without added modifier – OD600, strain BY4716, 24 h, basal condition, primary screen (AID 1173); conditions: S. cerevisiae BY4716 growth, OD600, 24 h; higher = more signal, called active from +8 up or from −8 down
[3] = viability profiling in MM1S myeloma cells – cell-based, resazurin fluorescence, basal, 24 h, PK04 Diversity Set, profiling panel (AID 1174); conditions: higher = more signal, called active from +8 up or from −8 down;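 also: MM1S multiple myeloma cell line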
[4] = molecular target: Dihydroorotate dehydrogenase (quinone), mitochondrial (Plasmodium falciparum (isolate 3D7)) (UniProt Q08210); assay: inhibition of P. falciparum DHODH – biochemical, C-terminal His tag, absorbance 600 nm, primary screen (AID 1175); conditions: PfDHODH enzyme, DCIP absorbance 600 nm; higher = more signal, called active from +8 up or from −8 down;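 also: recombinant parasite enzyme with a five histidine tag at its C terminus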
[5] = inhibition of PAO1 biofilm formation – strain PAO1, LB-PBS medium, absorbance 600 nm, primary screen (AID 1176); conditions: P. aeruginosa PAO1 growth/biofilm, A600, 12 h; higher = more signal
[6] = growth modulation of vineyard yeast isolate – strain RM11-1a, OD600, basal, 24 h, primary screen (AID 1177);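 also: cultures grown under basal conditions with no added stressor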; conditions: S. cerevisiae RM11-1a growth, OD600, 24 h; higher = more signal, called active from +8 up or from −8 down
[7] = growth of efflux-deficient E. coli DRC39 – strain DRC39, OD650, 24 h, E. coli filamentation inducers, primary screen (AID 1178);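 also: growth measured as culture turbidity by optical density at 650 nm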; conditions: E. coli DRC39 acrAB, higher = more signal, called active from +8 up or from −8 down
[8] = growth of efflux-deficient E. coli DRC39 – strain DRC39, OD650, 48 h, E. coli filamentation inducers, primary screen (AID 1179);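 also: screen aims at cell division blockers that make cells filament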; conditions: E. coli DRC39 delta-acrAB growth, higher = more signal, called active from +8 up or from −8 down
[9] = viability profiling in RPMI8226 myeloma cells – cell-based, resazurin fluorescence, basal, 24 h, PK04 Diversity Set, profiling panel (AID 1180); conditions: higher = more signal;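 also: RPMI8826 multiple myeloma cell line at 5000 cells per well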
[10] = molecular target: E3 ubiquitin-protein ligase XIAP (Homo sapiens) (UniProt P98170); assay: small molecules binding XIAP protein – biophysical, small-molecule microarray, fluorescence 635 nm, primary screen (AID 1181); conditions: higher = more signal;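 also: score merges 667 nm emission and signal to noise over triplicate slides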
[11] = system: XIP peptide (Xip251-270) binding; assay: XIP fragment 251-270 binding compounds – biochemical, small-molecule microarray, fluorescence 635/667 nm, 0.1 µg/mL protein, primary screen (AID 1182); conditions: fluorescent protein binding, 635 nm, higher = more signal, called active from +8 up or from −8 down
XIP peptide (Xip251-270) = assay: compounds binding XIP fragment 251-270 – biochemical, small-molecule microarray, fluorescence 635/667 nm, 0.5 µg/mL protein, primary screen (AID 1183); conditions: fluorescence 635 nm, higher = more signal
[12] = blood-stage malaria parasite viability loss – strain 3D7, DAPI fluorescence, 100 nL, primary screen (AID 1184);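 also: parasites grown inside human red blood cells in medium with human serum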; conditions: P. falciparum 3D7 growth, 3 d, higher = more signal
[13] = molecular target: Homeobox protein Hox-A13 (Mus musculus) (UniProt Q62424); assay: disruptors of Hoxa13 oligonucleotide interaction – biochemical, fluorescence polarization, labeled oligonucleotide, primary screen (AID 1185); conditions: Hoxa13:DNA binding, 15 min, higher = more signal, called active from +8 up or from −8 down
[14] = blockers of DNA damage checkpoint Chk1 activation – imaging, HeLa, hydroxyurea, phospho-Chk1 antibody, percent positive cells, primary screen (AID 1186); conditions: hydroxyurea-induced phospho-Chk1 immunofluorescence imaging, higher = more signal
[15] = blockers of DNA damage checkpoint Chk1 activation – imaging, HeLa, hydroxyurea, phospho-Chk1 nuclear intensity, primary screen (AID 1187); conditions: hydroxyurea-induced phospho-Chk1 immunofluorescence imaging, higher = more signal

Sequence of Dihydroorotate dehydrogenase (quinone), mitochondrial (Plasmodium falciparum (isolate 3D7)) (Q08210 whole entry, looked up): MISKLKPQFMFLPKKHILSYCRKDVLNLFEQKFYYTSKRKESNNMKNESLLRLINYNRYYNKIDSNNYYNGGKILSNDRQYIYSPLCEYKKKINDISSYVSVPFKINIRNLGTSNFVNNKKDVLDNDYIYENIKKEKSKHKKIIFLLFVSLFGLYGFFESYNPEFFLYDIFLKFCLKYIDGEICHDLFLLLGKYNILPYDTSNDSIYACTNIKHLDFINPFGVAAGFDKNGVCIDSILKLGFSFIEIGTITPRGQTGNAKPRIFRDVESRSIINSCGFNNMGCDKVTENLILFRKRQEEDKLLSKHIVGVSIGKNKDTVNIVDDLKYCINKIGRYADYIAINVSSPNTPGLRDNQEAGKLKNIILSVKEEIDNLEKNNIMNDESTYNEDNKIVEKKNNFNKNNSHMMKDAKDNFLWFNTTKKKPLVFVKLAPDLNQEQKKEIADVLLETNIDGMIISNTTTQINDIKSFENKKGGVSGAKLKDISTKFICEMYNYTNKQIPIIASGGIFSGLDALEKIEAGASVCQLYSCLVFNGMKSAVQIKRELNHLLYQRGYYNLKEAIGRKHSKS
Sequence of E3 ubiquitin-protein ligase XIAP (Homo sapiens) (P98170 whole entry, looked up, the tested form may be a part): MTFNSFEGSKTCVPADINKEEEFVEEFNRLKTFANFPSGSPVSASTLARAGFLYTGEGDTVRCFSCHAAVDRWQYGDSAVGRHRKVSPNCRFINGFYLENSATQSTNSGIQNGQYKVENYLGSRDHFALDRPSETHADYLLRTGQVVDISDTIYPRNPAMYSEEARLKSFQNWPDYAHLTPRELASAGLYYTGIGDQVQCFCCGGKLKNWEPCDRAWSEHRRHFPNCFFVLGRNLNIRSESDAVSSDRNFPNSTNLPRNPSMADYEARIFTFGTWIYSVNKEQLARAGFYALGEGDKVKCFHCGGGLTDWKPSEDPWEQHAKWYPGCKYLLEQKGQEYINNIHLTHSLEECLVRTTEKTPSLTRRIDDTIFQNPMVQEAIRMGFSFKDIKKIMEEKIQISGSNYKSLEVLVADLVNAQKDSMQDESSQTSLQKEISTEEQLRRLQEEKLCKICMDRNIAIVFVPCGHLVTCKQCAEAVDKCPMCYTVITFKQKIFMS
Sequence of Homeobox protein Hox-A13 (Mus musculus) (Q62424 whole entry, looked up): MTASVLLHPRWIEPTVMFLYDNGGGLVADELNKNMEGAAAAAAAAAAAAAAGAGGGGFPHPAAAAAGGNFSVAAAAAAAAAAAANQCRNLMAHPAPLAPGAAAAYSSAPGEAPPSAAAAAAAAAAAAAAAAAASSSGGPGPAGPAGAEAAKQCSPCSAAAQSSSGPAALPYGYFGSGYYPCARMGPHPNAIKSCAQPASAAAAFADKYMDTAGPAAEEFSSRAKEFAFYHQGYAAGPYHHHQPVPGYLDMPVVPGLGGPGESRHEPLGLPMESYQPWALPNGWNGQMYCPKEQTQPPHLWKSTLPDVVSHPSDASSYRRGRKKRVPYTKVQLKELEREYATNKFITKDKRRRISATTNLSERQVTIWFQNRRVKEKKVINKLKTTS

Compound	z-score [1]	z-score [2]	z-score [3]	composite z-score [4]	z-score [5]	z-score [6]	z-score [7]	z-score [8]	z-score [9]	composite z-score [10]	composite z-score [11]	composite z-score (XIP peptide (Xip251-270))	z-score [12]	z-score [13]	z-score [14]	z-score [15]
C=C(COC)C(=O)CC[C@@H](OC(=O)c1cccnc1)c1cccc(OCCO)c1	0.312	0.798 (inactive)	-0.857 (inactive)	-0.289 (inactive)	0.543 (inactive)	0.544 (inactive)	1.16 (inactive)	0.927 (inactive)	-2.55	-0.162	-0.209 (inactive)	0.617	-2.53	-4.51 (inactive)	-0.494 (inactive)	2.22 (inactive)
C=CCC(OC(C)=O)[C@@H]1[C@@H](N(Cc2ccc(-c3cccc(C(F)(F)F)c3)o2)C(=O)Cc2ccc(F)cc2)c2cc(OCCCO)ccc2N1C(=O)c1ccc2ccccc2n1 (stereo partly drawn)	0.286	0.441 (inactive)	0.229 (inactive)	-0.235 (inactive)	0.927 (inactive)	-0.116 (inactive)	-0.36 (inactive)	-0.15 (inactive)	-0.128	0.0454	-0.384 (inactive)	-0.904	0.587	-2.08 (inactive)	0.918 (inactive)	0.64 (inactive)
COc1ccccc1CN1C(=O)c2ccccc2[C@](Cc2ccccc2I)(C(=O)NCCCN(C)C)[C@@H]1c1ccc(CO)cc1	-6.49	-10.3 (active)	-9.07 (active)	-0.572 (inactive)	1.57 (inactive)	-0.133 (inactive)	-1.17 (inactive)	-2.71 (inactive)	-6.58	-0.175	0.287 (inactive)	0.808	-2.36	1.61 (inactive)	-0.215 (inactive)	-0.184 (inactive)
CN(C)CCCC[C@@H]1NC(=O)[C@H]2C[C@@H](C(=O)O)[C@@H](c3cccc(OCCO)c3)N2C1=O	0.629	-1.12 (inactive)	0.499 (inactive)	-0.614 (inactive)	-0.0185 (inactive)	-0.452 (inactive)	-0.0925 (inactive)	-0.151 (inactive)	0.546	0.332	0.432 (inactive)	0.288	-0.133	-1.71 (inactive)	-0.791 (inactive)	-0.55 (inactive)
C=CCNC(=O)[C@H]1[C@@H]2C(=O)O[C@@H](c3ccccc3)[C@@H](c3ccccc3)N2[C@@H](c2ccccc2OCCO)[C@]12C(=O)N(C(=O)OCCOC)c1ccccc12	-0.293	1.52 (inactive)	-1.04 (inactive)	0.692 (inactive)	2.98 (inactive)	2 (inactive)	0.225 (inactive)	-0.369 (inactive)	-2.9	0.0797	0.346 (inactive)	0.814	-1.68	-4.77 (inactive)	0.0539 (inactive)	0.109 (inactive)
C=CC[C@]1(C(=O)NCCCOC)N=C(c2ccc(OCCCO)cc2)O[C@H]1c1ccccc1	0.998	-0.96 (inactive)	0.619 (inactive)	-0.205 (inactive)	-0.661 (inactive)	0.0543 (inactive)	0.178 (inactive)	0.735 (inactive)	1.36	0.102	0.227 (inactive)	0.659	-0.67	-6.7 (inactive)	-0.132 (inactive)	0.0245 (inactive)
CC1CC/C=C\[C@H]2OC34C=CCN(CCN5CCOCC5)C(=O)[C@H]3N(CCCCCCO)C(=O)[C@@H]4C2C(=O)O1 (stereo partly drawn)	-0.655	-0.195 (inactive)	-0.513 (inactive)	0.85 (inactive)	-0.717 (inactive)	0.615 (inactive)	0.125 (inactive)	0.602 (inactive)	0.761	0.288	0.135 (inactive)	0.935	1.04	-5.39 (inactive)	-0.453 (inactive)	0.519 (inactive)
[N-]=[N+]=NCc1ccccc1[C@@H]1OC(c2ccc(OCCCO)cc2)=N[C@]1(Cc1ccccc1)C(=O)NCc1ccccc1	0.771	0.467 (inactive)	-0.0664 (inactive)	0.101 (inactive)	-0.223 (inactive)	1.7 (inactive)	-0.0548 (inactive)	0.065 (inactive)	-0.484	0.1	0.362 (inactive)	0.573	-2.24	2.8 (inactive)	-0.306 (inactive)	-0.144 (inactive)

— PubChem BioAssay
